# Test results published in PubChem BioAssay (Tox21).
# Results filed as inconclusive are left out. A call without a number means that no potency is given here. Unmarked numbers belong to inactive results. Calls of active or inactive are those of the source. The call rests on the fitted dose curve; in most records, active means well fitted cell-killing curve with a large enough effect in the repeat runs; inconclusive means weak or mixed curves, or effect the other way; inactive means flat fitted curve, though single readings scatter.
# Legend:
# [1] = cAMP Responsive Elements (CRE) small molecule antagonists, cell-based qHTS assay: qHTS cell viability counter screen (AID 2060913); conditions: CRE-bla HEK293T viability, CellTiter-Glo luminescence, 5 h; series mostly up to 92.4 µM; further: nearly all actives have a fitted effect of over 40% in size
# Method in brief: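 Steps: cells plated and held 18 hrs at 37 C/5% CO2; compounds and NKH477 (0.25 uM final) added; 3 hrs incubation; reporter substrate read; CellTiter-Glo added to measure cytotoxicity by luminescence.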
# [2] = cAMP Responsive Elements (CRE) small molecule agonists, cell-based qHTS assay: qHTS cell viability counter screen (AID 2060914); conditions: CRE-bla HEK293T viability, CellTiter-Glo luminescence, 5 h; series mostly up to 92.4 µM;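 further: viability read after 3 h of compound exposure; nearly all actives have a fitted effect of over 50% in size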
# Method in brief: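 CRE-bla HEK 293T cells, plated 18 h at 37 °C, were exposed to compounds for 3 h at 37 °C/5% CO2. Viability was then measured in the same wells by CellTiter-Glo luminescence after 30 min at room temperature.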
# Potency means the concentration at half of the fitted maximal effect.
SMILES,Potency [1],Potency [2],"viability change, negative = cytotoxic [1]","activity change, negative = cytotoxicity [2]"
CCOC(=O)C(C)Oc1ccc(Oc2nc3ccc(Cl)cc3o2)cc1 (stereo not drawn),inactive,inactive,–,–
O=C(c1ccccc1)C1(O)CCCCC1,inactive,inactive,–,–
CN1Cc2c(N)cccc2C(c2ccccc2)C1 (stereo not drawn),inactive,inactive,–,–
CCCCC(CC)COCCO (stereo not drawn),inactive,inactive,–,–
CCCCC/C(C=O)=C\c1ccccc1,inactive,inactive,–,–
O=C1c2c(O)cccc2Cc2cccc(O)c21,inactive,inactive,–,–
O=C(O)[C@H](O)[C@@H](O)[C@H](O)[C@H](O)CO,inactive,inactive,–,–
CCCCC[C@H](O)/C=C/[C@H]1[C@H](O)CC(=O)[C@@H]1C/C=C\CCCC(=O)O,inactive,inactive,–,–
NC(N)=NS(=O)(=O)c1ccc(N)cc1,inactive,inactive,–,–
COc1ccc(/C=C/c2cc(OC)cc(=O)o2)cc1,inactive,inactive,–,–
C[C@H]1O[C@H](O[C@H]2[C@H](O)[C@@H](O)[C@@H](O[C@H]3[C@H](O)[C@@H](O)[C@H](O)O[C@@H]3CO)O[C@@H]2CO)[C@H](O)[C@@H](O)[C@@H]1N[C@H]1C=C(CO)[C@@H](O)[C@H](O)[C@H]1O,inactive,inactive,–,–
NO,inactive,inactive,–,–
Cc1ccc(OC(=O)CC(C)C)cc1,inactive,inactive,–,–
CCC(C)C(C)=O (stereo not drawn),inactive,inactive,–,–
Cc1cccc(OCCOc2cccc(C)c2)c1,inactive,inactive,–,–
O=C1c2cccc(O)c2C(=O)c2c(O)cccc21,inactive,inactive,–,–
Oc1ccc2c(c1)CCC2,inactive,inactive,–,–
Cc1cccc(C)c1NC(=O)CN1CCCC1,inactive,inactive,–,–
O=c1c(O)c(-c2ccc(O)c(O)c2)oc2cc(O)cc(O)c12,inactive,inactive,–,–
COc1c2ccoc2cc2oc(=O)ccc12,inactive,inactive,–,–
CCCCCCCCCCCCCBr,inactive,inactive,–,–
CCCCCCCC(=O)O,inactive,inactive,–,–
Nc1ccc(N=Nc2ccccc2)c(N)n1,inactive,inactive,–,–
Cc1ccccc1N=C(N)N=C(N)N,inactive,inactive,–,–
CO[Si](OC)(OC)OC,inactive,inactive,–,–

SMILES,Potency [1],Potency [2],"viability change, negative = cytotoxic [1]","activity change, negative = cytotoxicity [2]"
OC[C@@H](O)[C@@H](O)[C@H](O)[C@@H](O)CO,inactive,inactive,–,–
CCC(C)COC(=O)CC(C)C (stereo not drawn),inactive,inactive,–,–
CC(=O)Nc1ccc(CC(=O)O)cc1,inactive,inactive,–,–
CC(=O)OCC(=O)[C@@]12N=C(C)O[C@@H]1C[C@H]1[C@@H]3CCC4=CC(=O)C=C[C@]4(C)[C@H]3[C@@H](O)C[C@@]12C,inactive,inactive,–,–
C1=C\CC/C=C\CC/C=C\CC/1,inactive,inactive,–,–
CCCCN(CCCC)CCCOC(=O)c1ccc(N)cc1,inactive,inactive,–,–
CO[C@@]1(NC(=O)C(C(=O)O)c2ccc(O)cc2)C(=O)N2C(C(=O)O)=C(CSc3nnnn3C)CO[C@@H]21 (stereo partly drawn),inactive,inactive,–,–
CC1=C(O)C(=O)C(C)O1 (stereo not drawn),inactive,inactive,–,–
C[C@H](N)[C@H](O)c1cccc(O)c1,inactive,inactive,–,–
CC1=CC(=O)[C@H]2C[C@@H]1C2(C)C,inactive,inactive,–,–
N#C/C(=C1/SC[C@@H](c2ccc(Cl)cc2Cl)S1)n1ccnc1,inactive,inactive,–,–
CC(Oc1c(Cl)cccc1Cl)C1=NCCN1 (stereo not drawn),inactive,inactive,–,–
CC(C)CCOC(=O)c1ccc(N(C)C)cc1,inactive,inactive,–,–
CN(C)[C@@H](CCOc1cccc2ccccc12)c1ccccc1,inactive,inactive,–,–
CCCCCC[C@@H](O)C/C=C\CCCCCCCC(=O)OCC(O)CO (stereo partly drawn),inactive,inactive,–,–
Cc1ccc(OC(=O)c2ccccc2O)cc1,inactive,inactive,–,–
NNC(=O)c1cccc(C(=O)NN)c1,inactive,inactive,–,–
CC1Cc2ccccc2N1NC(=O)c1ccc(Cl)c(S(N)(=O)=O)c1 (stereo not drawn),inactive,inactive,–,–
CC(C)(C)C1CCC(O)CC1 (stereo not drawn),inactive,inactive,–,–
CCOC(=O)C1=NN(c2ccc(Cl)cc2Cl)C(C)(C(=O)OCC)C1 (stereo not drawn),inactive,inactive,–,–
O=S1(=O)CC(Cl)(Cl)C(Cl)(Cl)C1,15.4 µM (active),34.4 µM (active),–,–
Clc1sc(Cl)c(Cl)c1Cl,inactive,inactive,–,–
C[C@H]1C[C@H]2[C@@H]3CCC4=CC(=O)C=C[C@]4(C)[C@@]3(Cl)[C@@H](O)C[C@]2(C)[C@@]1(O)C(=O)CO,inactive,inactive,–,–
CCCCCCCCSCCO,inactive,inactive,–,–
O=C(O)C(c1ccc(Cl)cc1)c1ccc(Cl)cc1,inactive,inactive,–,–

SMILES,Potency [1],Potency [2],"viability change, negative = cytotoxic [1]","activity change, negative = cytotoxicity [2]"
CCCCCOC(=O)Nc1nc(=O)n([C@@H]2O[C@H](C)[C@@H](O)[C@H]2O)cc1F,inactive,inactive,–,–
CC(C)(C)c1ccc(O)c(O)c1,inactive,inactive,–,–
Oc1c(Cl)cc(Cl)c(Cl)c1Cl,inactive,inactive,–,–
O=C(CCCN1CC=C(n2c(=O)[nH]c3ccccc32)CC1)c1ccc(F)cc1,inactive,inactive,–,–
COC(=O)C(C)O (stereo not drawn),inactive,inactive,–,–
Cc1ccc(N(CCO)CCO)cc1,inactive,inactive,–,–
CN(C)C,inactive,inactive,–,–
Cc1nc([N+](=O)[O-])cn1-c1ccc([N+](=O)[O-])cc1,inactive,inactive,–,–
COc1cc2c(cc1N)oc1ccccc12,inactive,inactive,–,–
CCN1CC(CCN2CCOCC2)C(c2ccccc2)(c2ccccc2)C1=O (stereo not drawn),inactive,inactive,–,–
Cc1scc2c1N(C(=O)CN1CCN(C)CC1)c1ccccc1NC2=O,inactive,inactive,–,–
Cc1cccc(C)c1C,inactive,inactive,–,–
COC(=O)C1=C(C)NC(C)=C(C(=O)O[C@@H]2CCCN(Cc3ccccc3)C2)[C@@H]1c1cccc([N+](=O)[O-])c1,inactive,inactive,–,–
CCC(=O)OC/C=C(\C)CCC=C(C)C,inactive,inactive,–,–
CCCCCCC(=O)c1ccccc1,inactive,inactive,–,–
CC(C)(C)CCCCCCOC(=O)c1ccccc1C(=O)OCCCCCCC(C)(C)C,inactive,inactive,–,–
CC(=O)Nc1ncc([N+](=O)[O-])s1,inactive,inactive,–,–
C=C1CCC2CC1C2(C)C (stereo not drawn),inactive,inactive,–,–
CC(C(=O)O)c1ccc(/C=C2\CCCCC2=O)cc1 (stereo not drawn),inactive,inactive,–,–
O=C(O)c1cccc(C(=O)O)c1C(=O)O,inactive,inactive,–,–
CC(=O)C(=O)CC(C)C,inactive,inactive,–,–
CCOCCOCCO,inactive,inactive,–,–
CCCCCCCC/C=C\CCCCCCCC(=O)OCCCC,–,–,-0.67% [at 18.9 µM],-19.4% [at 18.9 µM]
Cc1cccc(O)c1N,inactive,inactive,–,–
O=C1NC(=O)[C@@]2(CCOc3ccc(F)cc32)N1,inactive,inactive,–,–

SMILES,Potency [1],Potency [2],"viability change, negative = cytotoxic [1]","activity change, negative = cytotoxicity [2]"
CCN(CCO)CCCC(C)Nc1ccnc2cc(Cl)ccc12 (stereo not drawn),–,–,24.8% [at 8.39 µM],-9.15% [at 8.39 µM]
COC(=O)c1sccc1S(N)(=O)=O,inactive,inactive,–,–
O=C(O)C(S)C(S)C(=O)O (stereo not drawn),inactive,inactive,–,–
CN1CCC(=C2c3ccccc3C=Cc3ccccc32)CC1,inactive,inactive,–,–
CCCC(C)C(O)CC (stereo not drawn),inactive,inactive,–,–
c1ccncc1,inactive,inactive,–,–
Sc1nc(S)nc(S)n1,inactive,inactive,–,–
Cc1ccccc1C,inactive,inactive,–,–
NC(=O)N(O)[C@@H]1COc2cc(OCc3ccccc3)ccc21,inactive,inactive,–,–
CC1(C)C(=O)N(CO)C(=O)N1CO,inactive,inactive,–,–
CO[Si](CCCNCCNCCN)(OC)OC,inactive,inactive,–,–
c1ccc2c(c1)ccc1ncccc12,inactive,inactive,–,–
CCCCCN(CCCCC)C(=O)C(CCC(=O)O)NC(=O)c1ccc(Cl)c(Cl)c1 (stereo not drawn),inactive,inactive,–,–
C=C(C)[C@H]1CC=C(C)CC1,inactive,inactive,–,–
CC(C)[C@@H]1CC[C@@H](C)CC1=O,inactive,inactive,–,–
C1C2OC2C2C1C1CC2C2OC12 (stereo not drawn),inactive,inactive,–,–
CO[Si](CCCNCCN)(OC)OC,inactive,inactive,–,–
Cc1c[nH]c(=O)[nH]c1=O,inactive,inactive,–,–
CC(C)C=O,inactive,inactive,–,–
CC/C=C\CCCCCO,inactive,inactive,–,–
OCC(CO)(CO)CO,inactive,inactive,–,–
CCCCCOC(=O)CCCCC,inactive,inactive,–,–
Cc1c(C(=O)NCCO)[n+](=O)c2ccccc2n1[O-],inactive,inactive,–,–
CC1=CC[C@H](C(C)C)C=C1,inactive,inactive,–,–
